G9a inh = G9a (human) methyltransferase inhibition; hit rate 8.8% among 350,000; Q96KQ7; Potency, µM (highest dose often 102 µM), most hits filed as inhibitors; G9a H3K9 monomethylation, AlphaScreen, 2 h; also: nearly all actives have a fitted effect of over 75% in size
Target sequence (Q96KQ7 913-1193 limits assumed): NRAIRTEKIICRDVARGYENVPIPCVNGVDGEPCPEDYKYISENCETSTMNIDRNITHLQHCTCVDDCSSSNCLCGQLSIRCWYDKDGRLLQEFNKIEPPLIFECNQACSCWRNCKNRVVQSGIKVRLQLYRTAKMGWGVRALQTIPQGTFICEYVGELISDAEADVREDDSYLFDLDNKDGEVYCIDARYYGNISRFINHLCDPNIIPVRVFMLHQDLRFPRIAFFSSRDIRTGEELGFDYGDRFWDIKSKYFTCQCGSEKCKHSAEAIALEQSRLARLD
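G9a (20 nM) was preincubated 15 min with compound, then reacted 2 h at room temperature with 500 nM biotin-H3K9 peptide and 20 µM SAM. Monomethyl-H3K9 detected by AlphaScreen using anti-H3K9me1 antibody.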
Sfp inh = inhibitors of Bacillus subtilis Sfp phosphopantetheinyl transferase | Q9F4F7 | Biochemical Sfp PPTase activity, qHTS | Potency, µM, most hits filed as inhibitors | hit rate 3.5% among 310,000;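 also: the enzyme is Sfp with the accession as filed and its product quenches rhodamine fluorescence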
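With Hepes-Na pH 7.6 buffer containing 10 mM MgCl2, Sfp (15 nM) modified BHQ-2-YbbR (12.5 uM) using rhodamine-CoA (5 uM). Two reads 30 minutes apart at 525/598 nm yielded each well's rate.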
Tau fluor cs = counter-screen for tau fibril formation inhibitors; tau K18 P301L Alexa594 fluorescence, heparin fibrillization; hit rate 0.93% among 280,000; Potency, µM (titrated, usually from 57.7 µM); also: nearly all actives have a fitted effect of over 55% in size
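Human K18 P301L tau (15 uM unlabeled plus 0.24 uM Alexa 594-labeled, final) in 100 mM sodium acetate pH 7 was mixed with compound and 20 uM heparin and incubated 6 hr at 37 C.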
Tau fibril FP = tau fibrillization inhibition (FP); AID 1468; hit rate 0.39% among 280,000; P10636; Potency, µM (series often up to 57.7 µM), most hits filed as inhibitors; K18 P301L tau heparin fibrillization, Alexa594 FP, 6 h; also: nearly all actives have a fitted effect of over 55% in size
Target sequence (P10636 561-689 P618L limits assumed): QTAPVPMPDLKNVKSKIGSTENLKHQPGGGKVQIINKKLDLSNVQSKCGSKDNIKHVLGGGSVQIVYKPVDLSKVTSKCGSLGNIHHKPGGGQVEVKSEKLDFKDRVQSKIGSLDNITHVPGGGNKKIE
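Read-out: fluorescence polarization of Alexa 594-labeled tau (0.24 uM), 555 nm excitation, 632 nm emission. Mixtures held 15 uM unlabeled K18 P301L, compound and 20 uM heparin, pH 7 acetate buffer, incubated 6 hr at 37 C.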
Coupling enz = coupling enzyme interference in Giardia aldolase counter-screen | coupling enzyme system counterscreen, AmpLite Red fluorescence | activity change, negative = inhibition, % at 58.2 µM, hits read low | hit rate 0.67% among 290,000 | AID 2472; in the data active = activity change below about -30%
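Counterscreen of the coupled detection system alone, without aldolase: glyceraldehyde-3-phosphate coupling enzymes plus AmpLite Red readout. Compounds at 57.5 uM final, 10 min RT preincubation, 20 min RT reaction, fluorescence 525/598 nm.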
Tau ThT inhib = inhibitors of human tau fibril formation, thioflavin T binding | P10636 | recombinant tau K18 P301L (four-repeat tau fragment), heparin-induced fibrillization, ThT fluorescence | Potency, µM (top dose mostly 57.4 µM), most hits filed as inhibitors | hit rate 2.1% among 270,000; also: nearly all actives have a fitted effect of over 55% in size
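Tau K18 P301L fragment (15 uM unlabeled plus 0.24 uM Alexa 594-labeled) in 100 mM sodium acetate pH 7 with compound, fibrillization induced by 20 uM heparin for 6 hr at 37 C. Thioflavin T (30 uM) added, fluorescence read after 1 hr (ex 450, em 510 nm).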
A number is an active result; 0 = inactive; ? = inconclusive; - = no result shown; ! = a repeat was not active; [ ] = dose if it differs, or a comment. An excerpt weighted towards active compounds, which were near 11% of everything screened. Unless noted, calls follow the shape of the dose curve; as a rule, active = well fitted curve in the direction sought with a large enough effect; inconclusive = small, poorly fitted or top-dose-only effect, or another doubt; inactive = no such curve, though single readings can be large; an effect the other way counts as inactive or inconclusive.

SMILES	G9a inh	Sfp inh	Tau fluor cs	Tau fibril FP	Coupling enz	Tau ThT inhib
COc1ccc2c(c1)c1ncnc(N3CCN(Cc4ccc5c(c4)OCO5)CC3)c1n2C	0	0	0	0	0	0
COc1cc(NC(=O)CCS(=O)(=O)c2ccc3c(c2)n(C)c(=O)c(=O)n3C)cc(OC)c1	0	0	0	0	0	0
COc1cc(NC(=O)CN2CCCN(Cc3cccc(F)c3)S2(=O)=O)cc(OC)c1	0	-	?	0	-	0
CCc1ccc(-n2c(=O)c3cccnc3n2CC(=O)N(CC)c2cccc(C)c2)cc1	0	-	0	0	-	?
COc1cc2c(cc1OC)/C(=C/C(=O)c1ccc(C)cc1)NCC2	50.1µM	0	-	-	0	-
CCN(CC)CCOC(c1ccccc1)c1ccc(C)cc1 (stereo not given)	0	0	0	0	0	0
COc1ccc(NC(=S)N(CCc2c(C)[nH]c3ccc(C)cc23)Cc2ccco2)cc1	79.4µM	0	14.1µM[quencher]	?	0	?
Cc1ccc(C(=O)CSC2=C(C#N)C(c3ccco3)C3=C(CC(C)(C)CC3=O)N2)cc1 (stereo not given)	40µM	0	0	0	0	?
O=C(CCc1ccccc1)NC(c1cccs1)c1cc(Cl)c2cccnc2c1O (stereo not given)	?	0	0	0	0	0
O=C(CCSc1nc2ccccc2s1)N/N=C/c1c(O)ccc2ccccc12	0	?	?	0	0	0
Cc1ccc(S(=O)(=O)N(CCC(=O)O)c2ccccc2)cc1	56.2µM	0	0	0	0	0
CC(=O)c1cccc(Nc2nc(-c3cccnc3)cs2)c1	-	0	-	-	0	-
Cc1cccc(N2CCN(C(=S)c3ccccc3)CC2)c1	?	?	?	0	0	?
C=CCN(C(=O)Cn1c(C(=O)OC)cc2oc(C)cc21)c1ccccc1	45µM	?	0	0	0	0
CN(C)S(=O)(=O)c1cccc(-c2csc(N/N=C/c3ccco3)n2)c1	0[12.7 µM]	14µM	?	?	0	?
COc1ccc(OC2C=CC(C#Cc3ccccc3)OC2CO)cc1 (stereo not given)	-	0	0[11.6 µM]	0[11.6 µM]	0	?
CCOc1ccc(C(=O)Nc2nc(-c3ccc(Br)cc3)ns2)cc1	0	-	0	0	-	?
FC(F)(F)c1ccccc1NC(=S)Nc1ccccc1	50.1µM	0	-	-	0	-
Cc1nc(-c2ccc(S(=O)(=O)N3CCCN(CCc4ccccc4)CC3)s2)cs1	50.1µM	0	0	0	0	0
CN1C(=O)/C(=C/c2ccco2)SC1=Nc1ccc(N2CCOCC2)cc1	7.08µM	0	0	0	0	?
COc1ccc(-c2nc3sc(CCNC(=O)c4ccco4)c(C)n3n2)cc1	0	-	0	0	-	?
COc1ccc(OC)c(NC(=O)CSc2ccc(-c3ccco3)nn2)c1	20µM	14µM	-	-	-	-
O=C1CCCc2c1cc(C(=O)Nc1ccc(Br)cn1)c(=O)n2-c1ccccc1	0[12.7 µM]	?	?	?	-51	?
COc1ccc(CCNC(=O)c2ccc(CNS(=O)(=O)c3ccc(C(C)(C)C)cc3)cc2)cc1OC	0	0	0	0	0	0
CCOC(=O)c1c(C)[nH]c(O)c1C=Nc1ccc(Cl)cc1	50µM	?	0	0	0	?
SMILES	G9a inh	Sfp inh	Tau fluor cs	Tau fibril FP	Coupling enz	Tau ThT inhib
CCN1CCN(C(=S)Nc2ccc(Cl)c(Cl)c2)CC1	?	0	0	0	0	0
CCCCCc1cc(=O)oc2c(C(CCN3CCCC3)c3ccc4c(c3)OCO4)c(OC)cc(OC)c12 (stereo not given)	-	40µM	-	-	0	-
CCN(CC)S(=O)(=O)c1ccc(-n2cnnn2)c(C)c1	0	0	0	0	0	0
CCOC(=O)c1ccc(NC(=O)c2cc3cc(C)ccc3n2C)cc1	0	-	0	0	-	?
C=CCc1ccccc1Oc1cc(OC)nc(N)n1	0[0.501 µM]	-	-	-	-	-
CCN(CC)c1ccc(-c2n[nH]c(=S)n2-c2ccccc2C)cc1	?	?	0	0	0	0
O=S(=O)(NCCc1cn2ccccc2n1)c1ccc2c(c1)OCCO2	0	0	0	0	0	0
CCOC(=O)N1CCN(C(=O)c2ccc(Cl)c(NC(=O)c3cccs3)c2)CC1	0[12.7 µM]	-	-	-	-	-
O=C(CNC(=O)c1ccc([N+](=O)[O-])cc1)c1ccccc1	0	0	0	0	0	0
CSCC[C@H](NC(=O)N1CCn2c1nc1ccccc12)C(=O)NCC1CCCO1 (stereo not given in full)	0	0	-	-	-	-
CC1=C(C(=O)Nc2ccc(Cl)cc2)C(c2ccccc2)n2ncc(C(=O)Nc3ccccc3)c2N1 (stereo not given)	0	-	0	?	-	0
N=C1c2c(cc(=O)n3c2[nH]c2ccccc23)CN1CCN1CCOCC1	35µM	0	?	?	0	?
Oc1ccc([C@@H]2CNCCc3c2cc(O)c(O)c3Cl)cc1	-	56µM	0	0	0	0
CC1=C(CC(=O)O)c2cc(F)ccc2/C1=C/c1ccc(S(C)=O)cc1 (stereo not given)	50µM	0	-	-	0	-
Cc1cccc(N2CCN(C(=O)Cn3nc(C)c4sc5ccccc5c4c3=O)CC2)c1C	?	-	0	0	-	0
CCCCOC(=O)Cn1c(=O)n(CC(=O)OCCCC)c2ccccc21	0	0	0	0	0	0
N#CC(C#N)=C1c2cc(S(=O)(=O)NCCO)ccc2-c2ccc(S(=O)(=O)NCCO)cc21	-	56µM	0	?	0	-
CCCCCCC#CC1C=CC(Oc2ccc(C=O)cc2)C(CO)O1 (stereo not given)	-	0	0[11.6 µM]	0[11.6 µM]	0	0[11.5 µM]
CC1Cn2c(nnc2-c2ccccc2O)S1 (stereo not given)	8.9µM	0	0	0	0	0
Cc1ccccc1C(=O)NC(=S)Nc1ccc(S(=O)(=O)N2CCN(C)CC2)cc1	0	?	0	0	0	0
Cc1cccc(NC(=S)NNC(=O)c2ccco2)c1	0[12.7 µM]	0	0	0	0	0
COc1ccc(-n2c(N)c(C(=O)NCC3CCCO3)c3nc4ccccc4nc32)c(OC)c1 (stereo not given)	0	0	?	0	-30	28µM
COc1ccc(C(=O)N2CCN(C(=O)Cc3ccccc3)CC2)cc1OC	0[2.33 µM]	0	0	0	0	0
COc1ccccc1Nc1ncc(C(=O)N2CCC(C(N)=O)CC2)c2ccccc12	0	0	0	0	-34.2	0
COc1cccc(C2=CC(c3ccc(OC)c(OC)c3OC)n3ncnc3N2)c1 (stereo not given)	?	-	0	0	-	0
CCCCc1ccc(C(=O)Nc2ccc3nc(N(CC)CC)cc(C)c3c2)cc1	0	-	?	?	-	?
CCn1nc(-c2ccccc2)c(-c2ccccc2)c(C(=O)Nc2nc(C)c(C(C)=O)s2)c1=O	?	-	0	0	-	0
C/C(=N\NC(=O)CCCNc1ccc(C)cc1)c1ccccn1	15.8µM	0	0	0	0	0

Assay outcomes as filed in PubChem BioAssay.
